Shown are actives, neighbours in structure and some others; about 4.1% of the full set was active somewhere.
BoNT-A LC inh2: BoNT/A light chain protease inhibitors, primary screen, biochemical, flow cytometry, MLPCN library. Botulinum neurotoxin type A light chain protease (Clostridium botulinum A str. ATCC 3502). multiplex microsphere protease substrate cleavage. inhibition, % at 10 µM. 360,000 tested, 0.17% active. AID 588499, 2011; further: plate controls were buffer without enzyme for full effect and enzyme alone for no effect
VHR inh abs: VHR1 phosphatase inhibitors, primary screen, biochemical, absorbance, uHTS; recombinant VHR phosphatase, pNPP absorbance; AID 1654, 2009; inhibition, % at 13.3 µM; Dual specificity protein phosphatase 3 (Homo sapiens), P51452; 290,000 tested, 0.52% active; in the data active means inhibition above about 50%
Target sequence (P51452 whole entry, looked up): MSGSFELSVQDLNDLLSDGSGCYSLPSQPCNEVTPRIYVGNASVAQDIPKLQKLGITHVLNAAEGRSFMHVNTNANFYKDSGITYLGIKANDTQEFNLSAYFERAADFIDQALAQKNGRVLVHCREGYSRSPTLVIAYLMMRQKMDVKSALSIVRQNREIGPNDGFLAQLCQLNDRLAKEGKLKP
Autofluor counter: compound fluorescence in toxin protease inhibitor counterscreen; compound autofluorescence counterscreen, microsphere flow cytometry; active compounds read high; fluorescence intensity (test concentration not listed); 360,000 tested, 3.1% active; AID 624483; in the data active means fluorescence intensity above about 16000; inconclusive means no clear call, values can overlap the other calls
BoNT-F LC inh: BoNT/F light chain protease inhibitors, primary screen, biochemical, flow cytometry, MLPCN library; Botulinum neurotoxin type F light chain protease (Clostridium botulinum); Multiplex microsphere protease cleavage assay; inhibition, % at 10 µM; 360,000 tested, 0.22% active; AID 588497, 2011; in the data active means inhibition above about 35%, passing the limit was not always enough; inconclusive means no clear call, values can overlap the other calls; further: plate controls were buffer without enzyme for full effect and enzyme alone for no effect
MazEF act: activators of E. coli MazEF toxin-antitoxin RNase, primary screen, biochemical, fluorescence, uHTS; FAM/BHQ RNA-DNA oligo cleavage fluorescence, 5 h; activation, % at 20 µM; 350,000 tested, 0.32% active; in the data active means activation above about 50%
Target sequence (P0AE70 whole entry, looked up): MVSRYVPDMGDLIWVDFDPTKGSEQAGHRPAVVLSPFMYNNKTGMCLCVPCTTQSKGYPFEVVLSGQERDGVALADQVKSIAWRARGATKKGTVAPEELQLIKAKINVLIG
Anthrax LF prot: Bacillus anthracis LF protease inhibitors, primary screen, biochemical, multiplex microsphere, MLPCN library; Lethal factor (Bacillus anthracis), P15917; multiplex microsphere protease cleavage assay; inhibition, % at 10 µM; 360,000 tested, 0.12% active; AID 588501, 2011; further: plate controls were buffer without enzyme for full effect and enzyme alone for no effect
An asterisk follows results filed as active; ? = inconclusive; / = not tested or not shown. Unless noted, no stated cut-off is given here; in the data, active means inhibition above about 30%; inconclusive means no clear call, values can overlap the other calls; inactive means below that.

SMILES | BoNT-A LC inh2 | VHR inh abs | Autofluor counter | BoNT-F LC inh | MazEF act | Anthrax LF prot
CCCNC(=O)C(Cc1ccccc1)NC(=O)c1ccccc1 (configuration not stated) | -0.1 | / | 3413 | 3.1 | 3.7 | 2.9
Cc1cc(C)n(CC(O)Cn2cnc3c2c(=O)n(C)c(=O)n3C)n1 (configuration not stated) | -0.6 | 8.8 | 22564* | -4.9 | -2.9 | -3.9
CSc1cccc(NC(=O)N2CCCC(CNS(=O)(=O)Cc3ccccc3)C2)c1 (configuration not stated) | 0.1 | 7.8 | 5148 | 3.2 | -0.3 | -2.5
C=CCn1c(SCC(=O)Nc2ccccc2OC)nnc1-c1ccccn1 | -0.9 | 17.7 | 16901* | -0.8 | 7.8 | -1.1
Cc1cc2cc3c(cc2nc1SCC(=O)N1CCCC1)OCCO3 | 1.8 | 52.9* | 5502 | 0.9 | 11.0 | -2.2
CCC(C)(C)NC(=O)CN(C(=O)C(=O)Nc1ccc2c(c1)OCCO2)N1CCOCC1 | -0.7 | 25.9 | 6213 | -2.4 | -13.0 | -1.0
Cc1ccc(NC(=O)C2(C)CCN2C(=O)Cc2ccc(C(C)C)cc2)cc1 (configuration not stated) | 0.2 | / | 3442 | -4.7 | / | -3.9
C=CCSc1[nH]c(=O)cc(C)c1C(N)=O | 2.2 | -6.0 | 19287* | 3.5 | 5.2 | -2.0
COc1ccc(CCNc2ccncn2)cc1OC | 1.7 | 23.2 | 23028* | 3.3 | 0.7 | -0.2
O=C(NC1CCN(Cc2ccccc2)CC1)c1ccc(CS(=O)c2ccccc2Cl)o1 (configuration not stated) | 0.1 | / | 4206 | -2.8 | -0.3 | -2.5
COc1ccccc1C(=O)Nc1ccc2c(c1)C(=O)NC2=O | -0.8 | 1.6 | 6026 | -7.6 | 9.2 | -13.2
CCOC(=O)CSc1nc2ccc(NC(=O)CSc3nnnn3Cc3ccccc3)cc2s1 | -1.5 | -4.6 | 20885* | -2.7 | -15.1 | -3.7
COc1ccc(CNC(=O)C2CCCN(c3nc4ccccc4o3)C2)c(OC)c1 (configuration not stated) | 0.7 | 52.6* | 7921 | 2.3 | 1.8 | 4.0
CNS(=O)(=O)c1cccc(C(=O)Nc2cccnc2)c1 | 0.0 | 56.4* | 2948 | -5.3 | -15.7 | -0.5
O=C(CN(CCN1CCOCC1)C(=O)Cn1nnc(-c2ccc(F)cc2)n1)NC1CCCCC1 | -0.1 | -21.2 | 9649 | 3.9 | -10.5 | -1.7
CSCC[C@H](NC(=O)[C@@H]1Cc2ccccc2CN1)C(=O)Nc1ccc2c(c1)OCO2 | 3.7 | -57.1 | 4561 | -31.1 | -4.8 | -5.1
CN1CCN(C(=O)Nc2cccc3ccccc23)CC1 | 2.8 | -0.5 | 18834* | 3.0 | 2.4 | -7.2
O=C(c1ccc2c(c1)OCO2)C1CCCN(C2CCN(CCc3ccccc3)CC2)C1 (configuration not stated) | 2.8 | 16.5 | 6775 | 1.7 | 10.1 | 0.5
O=C(Nc1ccc2oc(=O)ccc2c1)c1ccc(-c2cccc(Cl)c2)o1 | -0.3 | 26.3 | 6154 | -10.3 | -26.3 | -4.3
COC(=O)[C@@H](Cc1ccccc1)NC(=O)/C=C/[C@H]1O[C@@H](n2cnc3c(NC(=O)c4ccccc4)ncnc32)[C@H](O)[C@@H]1O | -0.1 | / | 4682 | -12.8 | / | 13.0
COC(=O)C1C(=O)C2=C(CC1C)NC(C)=C(C(=O)OC(C)C)C2c1ccc(OC)c(O)c1 (configuration not stated) | 1.2 | 10.2 | 22658* | 3.3 | 4.8 | 2.3
CCOc1ccc(OCc2ccc(C(=O)N3N=C(C(F)F)CC3(O)C(F)F)o2)cc1 (configuration not stated) | -4.1 | 12.9 | 17666* | -3.3 | -3.7 | -3.6
O=C(NCc1cccc(Cl)c1)c1ccco1 | -1.4 | 8.3 | 22733* | -2.2 | 2.8 | 0.4
CC(C)C[C@@H]1COc2cccc(N3CCSCC3)c2S(=O)(=O)N1 | 0.7 | / | 6052 | -5.8 | / | -1.1
CC1(C)CC(=O)C2=C(C1)N(Cc1ccccc1)C(=O)C2(O)C(F)(F)F (configuration not stated) | 1.1 | -4.5 | 3135 | 3.8 | 3.6 | -7.0
SMILES | BoNT-A LC inh2 | VHR inh abs | Autofluor counter | BoNT-F LC inh | MazEF act | Anthrax LF prot
CC(C)(C)c1cnnn1-c1ccc(C=O)cc1 | -2.6 | -9.6 | 24224* | -4.2 | 1.9 | -3.7
C1CCCN(CCCCN2CCCCCC2)CC1 | 4.6 | -2.4 | 21776* | 3.5 | 4.5 | -5.2
COCCN1C[C@@H](CO)O[C@@H](n2cnc3c(NC4CC4)ncnc32)C1 | 0.2 | / | 3405 | 3.7 | / | 2.8
C[C@@H]1CN([C@H](C)CO)C(=O)CCCn2nncc2CO[C@H]1CN(C)Cc1cccc(C(F)(F)F)c1 | -0.4 | / | 3364 | -2.1 | -18.1 | -4.2
Cc1ccc(S(=O)(=O)NNc2ccccc2)cc1 | ? | 26.1 | 16260* | -2.7 | -2.6 | -0.8
CC(C)CN1C(=O)C(NC(=O)C2CC2)(C(F)(F)F)C2=C1CC(C)(C)CC2=O (configuration not stated) | 1.9 | -0.1 | 10662 | 12.0 | 7.6 | 10.0
CCc1ccc(-c2c(C)sc(NC(C)=O)c2C(N)=O)cc1 | -7.6 | -0.8 | 22107* | -10.4 | -2.6 | -0.4
O=C(C1=NN[C@@H]2C(=O)N(c3cccc(F)c3)C(=O)[C@H]12)c1ccc2ccccc2n1 | 0.6 | 32.7 | 2157 | -2.2 | 72.9* | -2.7
COc1ccc(NS(=O)(=O)c2cccs2)c(OC)c1 | 0.3 | 4.8 | 2362 | -5.8 | -8.5 | -2.4
CCOC(=O)C1CCCN(C(=O)c2ccc3c(c2)OCO3)C1 (configuration not stated) | 1.2 | 8.8 | 6270 | 5.2 | 5.6 | -5.7
CCCNc1c(N)n(-c2ccccc2)c(=O)[nH]c1=O | ? | 7.6 | 21763* | 8.0 | -8.0 | -3.9
O=C(Oc1ccc(-c2cnc3ccccc3n2)cc1)c1ccco1 | -2.2 | 1.5 | 20475* | -3.6 | -8.3 | 0.9
NS(=O)(=O)c1ccc(CNC(=O)NC2(c3ccccc3)CC2)cc1 | 0.0 | 50.3* | 5371 | -6.0 | 0.2 | -0.4
CCOc1ccc(N(C)S(=O)(=O)c2ccc(C)c(C(=O)Nc3nnc(C4CC4)s3)c2)cc1 | -0.6 | / | 8626 | -2.9 | -2.4 | -4.2
CCOc1ccc(S(=O)(=O)Nc2ccc(C(=O)N3CCCC3)cc2)cc1C(N)=O | 1.4 | -19.9 | 5567 | 0.3 | 1.6 | 0.0
O=C(Nc1ccc(S(=O)(=O)NCc2ccco2)cc1)c1cccc(F)c1 | -4.6 | -11.2 | 3210 | -17.3 | 3.8 | 0.7
O=C(CCCCCNC(=O)N1CCn2c1nc1ccccc12)N[C@H](Cc1ccccc1)C(=O)O | -0.8 | -3.8 | 3864 | -13.9 | -6.7 | -6.4
O=C(NN1C(=O)NC2(CCCCC2)C1=O)c1ccc(Cl)s1 | -0.5 | / | 3905 | -1.8 | 2.0 | 6.0
CCOc1ccc(CN2CCNC(=O)C2CC(=O)NCc2ccccn2)cc1 (configuration not stated) | 0.5 | 53.6* | 2413 | -0.4 | -10.1 | 0.2
N#C/C(=C\c1c[nH]c2ccccc12)C(N)=O | -13.5 | 11.2 | 4310 | ? | -1.9 | -5.1
COc1ccc(CCNC(=O)C(=O)NCCC2CCCCN2S(=O)(=O)c2cccs2)cc1 (configuration not stated) | -2.5 | / | 4837 | 1.2 | -0.6 | -2.4
Cn1nnc(NC(=S)NC(=O)c2cccc3ccccc23)n1 | -1.2 | 8.0 | 5852 | 2.2 | 5.8 | -1.5
